Bioassay records (PubChem BioAssay)
Shown are actives, neighbours in structure and some others; about 3.3% of the full set was active somewhere.
AmpC no deterg – AmpC beta-lactamase inhibition without detergent; Potency, µM (doses to about 57.1 µM), inactives show top-dose activity change, negative = inhibition, usual class: inhibitors; P00811; AID 485341; 330,000 compounds, 0.52% hits; AmpC nitrocefin hydrolysis, absorbance 480 nm, 0.0001% Triton;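 further: plate controls were no compound for no effect and no enzyme for full effect; nearly all actives have a fitted effect of over 20% in size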
Target sequence (P00811 whole entry, looked up): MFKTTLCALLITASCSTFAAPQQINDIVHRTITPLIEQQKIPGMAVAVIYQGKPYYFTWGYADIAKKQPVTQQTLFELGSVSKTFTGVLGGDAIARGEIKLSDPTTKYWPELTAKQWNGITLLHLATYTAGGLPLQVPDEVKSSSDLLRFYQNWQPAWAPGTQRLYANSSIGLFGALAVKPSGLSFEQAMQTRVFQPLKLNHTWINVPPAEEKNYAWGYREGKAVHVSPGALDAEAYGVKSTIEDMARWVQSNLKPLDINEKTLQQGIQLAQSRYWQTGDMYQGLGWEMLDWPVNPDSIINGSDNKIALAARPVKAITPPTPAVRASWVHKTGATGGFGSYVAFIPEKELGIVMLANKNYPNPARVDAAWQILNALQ
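AmpC (5.3 nM in the dispensed reagent) in 20 mM phosphate pH 7.0 with 0.01% (detergent screen) or 0.0001% Triton X-100 was preincubated with compounds for 15 min at room temperature. Nitrocefin was then added from an 800 uM solution, and hydrolysis was followed at 480 nm.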
AmpC detergent – AmpC beta-lactamase inhibition with detergent present | 370,000 compounds, 0.041% hits | AmpC hydrolysis of nitrocefin, absorbance 480 nm, 0.01% Triton | P00811 | Potency, µM (top dose mostly 114 µM), for the others: at the top dose activity change, negative = inhibition, actives largely listed as inhibitors;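 further: 0% = no-compound wells and -100% = no-enzyme wells; nearly all actives have a fitted effect of over 25% in size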
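AmpC (5.3 nM in the dispensed reagent) in 20 mM phosphate pH 7.0 with 0.01% (detergent screen) or 0.0001% Triton X-100 was preincubated with compounds for 15 min at room temperature. Nitrocefin was then added from an 800 uM solution, and hydrolysis was followed at 480 nm.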
Sm TGR inh – inhibitors of Schistosoma mansoni thioredoxin glutathione reductase; AID 485364; 360,000 compounds, 3% hits; Potency, µM (top dose mostly 114 µM), for the others: at the top dose activity change, negative = inhibition, most hits filed as inhibitors; Q962Y6; purified TGR, DTNB reduction, TNB absorbance 405 nm; further: nearly all actives have a fitted effect of over 60% in size
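First, TGR (20 nM dispensed) and NADPH were mixed with compound. Second, a 15 min room-temperature incubation followed. Third, further NADPH and then DTNB were added to start the reaction. Finally, TNB absorbance was monitored kinetically.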
An asterisk follows results filed as active; [ ] = remark or other dose. The call rests on the fitted dose curve; in most records, active means well fitted curve in the direction sought with a large enough effect; inconclusive means small, poorly fitted or top-dose-only effect, or another doubt; inactive means no such curve, though single readings can be large; an effect the other way counts as inactive or inconclusive. Unless noted, on the % scale 0 is the no-effect control and ±100 the full control effect; potency means the concentration at half of the fitted maximal effect.

For COc1ccc(CCN2CC(C(=O)N3CCN(C(C)=O)CC3)CCC2=O)cc1 (configuration not stated) the results were AmpC no deterg -4%, AmpC detergent -5% and Sm TGR inh -24%.
`Cc1ccc(CCNC(=O)CS(=O)Cc2nc(-c3ccccc3C)oc2C)cc1` (configuration not stated) gave AmpC detergent -6% and Sm TGR inh -23%.
Screening O=C(Oc1ccc([N+](=O)[O-])cc1)c1cncc(Br)c1 returned AmpC no deterg -28%, AmpC detergent -5% and Sm TGR inh 18µM*.
`COc1cc(/C=C/C(=O)OCC(=O)c2ccc(OC(F)F)cc2)ccc1O` gave AmpC no deterg -24%.
`CC(=O)NS(=O)(=O)c1ccc(NC(=O)/C=C/c2ccc(C)o2)cc1` gave AmpC no deterg -13% and AmpC detergent 5%.
`C=CCN1C(=O)c2ccc(C(=O)N(C)CC(=O)Nc3c(C)cccc3C)cc2C1=O` gave AmpC no deterg -3%, AmpC detergent 0% and Sm TGR inh -1%.
Screening O=S(=O)(Cc1ccccc1)Cc1cnc(Cl)s1 returned AmpC no deterg 1%[2.29 µM], AmpC detergent -7% and Sm TGR inh 40µM*.
`O=C1Nc2ccccc2N=C(c2ccccc2)C1Br` (configuration not stated) gave AmpC no deterg -29%, AmpC detergent -4% and Sm TGR inh 40µM*.
For Cc1ccc(-c2nc3cc(Cl)ccc3o2)cc1NC(=O)c1cc([N+](=O)[O-])ccc1N1CCOCC1 the results were AmpC detergent -1% and Sm TGR inh 23%.
`Cc1ccc(N2C(=O)C3C4C=CC(CNC(=S)N5CCN(c6ccccc6)CC5)(O4)C3C2=O)cc1` (configuration not stated) gave AmpC no deterg -8%, AmpC detergent 2% and Sm TGR inh 2.5µM*.
`CCOC(=O)NC1(NC(C)C)Oc2ccccc2O1` gave AmpC no deterg -20%, AmpC detergent -6% and Sm TGR inh 45µM*.
For Cc1cc(C(=O)N/N=C/c2ccco2)n[nH]1 the results were AmpC no deterg -6%, AmpC detergent -2% and Sm TGR inh 14%.
O=C(Cn1cc(C(F)(F)F)ccc1=O)N/N=C/c1cccc(Cl)c1 was read as AmpC no deterg -15%, AmpC detergent 5% and Sm TGR inh 3%.
For CCOC(=O)c1sc2nc(CC(=O)OC)nc(NCCN3CCOCC3)c2c1C the results were AmpC no deterg 118%, AmpC detergent inconclusive and Sm TGR inh 25µM*.
CC(CCc1ccccc1)NC(=O)CCNS(=O)(=O)c1ccccc1 (configuration not stated) was read as AmpC no deterg -6%, AmpC detergent -16% and Sm TGR inh -1%.
C=CCn1c(O)c(N=Nc2ccccc2C)c2ccccc21 was read as AmpC no deterg -27%, AmpC detergent 10% and Sm TGR inh 18µM*.
N#C/C(=C\c1cc(Br)ccc1F)C(=O)NC1CC1 was read as AmpC no deterg 192%, AmpC detergent -3% and Sm TGR inh -19%.
`O=S1(=O)CCOCCCN1Cc1ccccc1` gave AmpC no deterg -13%, AmpC detergent -9% and Sm TGR inh 3%.
O=C(N/N=C/c1ccc[nH]1)c1cc(-c2ccc(Cl)cc2)nc2ccccc12 was read as AmpC no deterg -8%[2.29 µM], AmpC detergent -11% and Sm TGR inh -4%.
`O=C(NCC(=O)N1CCc2ccccc2C1)c1ccccc1Cl` gave AmpC no deterg -12%, AmpC detergent 2% and Sm TGR inh 6%.
Screening Cc1ccc(Cl)cc1NS(=O)(=O)c1ccc2oc(=O)c3ncn(C)c3c2c1 returned AmpC detergent -1% and Sm TGR inh -3%.
For CC(=O)NC(C)c1cc(Cl)c2cccnc2c1O (configuration not stated) the results were AmpC no deterg -12%, AmpC detergent -2% and Sm TGR inh -10%.
`CC(=O)Nc1sc2c(c1C(c1cccs1)N1CCOCC1)CCCC2` (configuration not stated) gave AmpC no deterg -2%, AmpC detergent -10% and Sm TGR inh 22µM*.
Screening CN(C)S(=O)(=O)c1ccc(Cl)c(NC(=O)COC(=O)/C=C/c2ccc(S(=O)(=O)N3CCOCC3)cc2)c1 returned AmpC no deterg 33%, AmpC detergent -5% and Sm TGR inh -2%.
CCOC(=O)C1=C(c2ccccc2)N=c2s/c(=C\c3cc(OC)c(OC)c(OC)c3)c(=O)n2C1c1cccs1 (configuration not stated) was read as AmpC no deterg -10%, AmpC detergent 4% and Sm TGR inh 12%.
`CCC1(CC)NC(=O)N(CC(=O)Nc2cccc3ccccc23)C1=O` gave AmpC no deterg -18%.
